Measurements taken from a collection of fitness landscapes (doi:10.1126/science.1257360).
Whole data set: some 140,000 sequences, median “enrichment ratio after two sorts for PhoP signalling” near 0, cut for the highest 2% near 11. This is one part of a sample in which the highest values are shown more often than they occur.

B1: PhoQ; a variant is named by its letters at X, in order, P23837 (parent)
chain: MKKLLRLFFPLSLRVRFLLATAAVVLVLSLAYGMVALIGYSVSFDKTTFRLLRGESNLFYTLAKWENNKLHVELPENIDKQSPTMTLIYDENGQLLWAQRDVPWLMKMIQPDWLKSNGFHEIEADVNDTSLLLSGDHSIQQQLQEVREDDDDAEMTHSVAVNVYPATSRMPKLTIVVVDTIPVELKSSYMVWSWFIYVLSANLLLVIPLLWVAAWWSLRPIEALAKEVRELEEHNRELLNPATTRELTSLVRNLNRLLKSERERYDKYRTTLTDLTHSLKTPLXXLQXXLRSLRSEKMSVSDAEPVMLEQISRISQQIGYYLHRASMRGGTLLSRELHPVAPLLDNLTSALNKVYQRKGVNISLDISPEISFVGEQNDFVEVMGNVLDNACKYCLEFVEISARQTDEHLYIVVEDDGPGIPLSKREVIFDRGQRVDTLRPGQGVGLAVAREITEQYEGKIVAGESMLGGARMEVIFGRQHSAPKDE

Variants of: B1
Assay: enrichment ratio after two sorts for PhoP signalling (ratio (wild type AVST 3.29)); higher = more functional
Conditions: with PhoP (E. coli)

| Variant | enrichment ratio |
| --- | --- |
| RWWS | ≤ 0.25 |
| RAAP | ≤ 0.25 |
| FFQI | ≤ 0.25 |
| NMFS | ≤ 0.25 |
| AIQP | ≤ 0.25 |
| ERDH | ≤ 0.25 |
| FVNS | ≤ 0.25 |
| TVNW | ≤ 0.25 |
| TVNS | 18.9 |
| TVNI | 12.6 |
| PVNI | ≤ 0.25 |
| TVNY | ≤ 0.25 |
| WILF | ≤ 0.25 |
| MDWW | ≤ 0.25 |
| ACPI | 9.4 |
| RIAV | ≤ 0.25 |
| HQNT | ≤ 0.25 |
| IGGC | ≤ 0.25 |
| SHMW | 0.684 |
| THCG | 5.77 |
| SHVG | ≤ 0.25 |
| SHCG | 16.6 |
| THMG | 2.89 |
| SHMG | 17.8 |
| REDG | ≤ 0.25 |

| Variant | enrichment ratio |
| --- | --- |
| WCII | ≤ 0.25 |
| ENIH | ≤ 0.25 |
| MRCK | ≤ 0.25 |
| MGLF | 2.83 |
| RFHY | ≤ 0.25 |
| MMCI | ≤ 0.25 |
| SCAE | 8.81 |
| QTYM | 0.346 |
| QQYM | 47.2 |
| QQYI | ≤ 0.25 |
| TGYM | 26.5 |
| QQYN | ≤ 0.25 |
| TKYN | ≤ 0.25 |
| RGYM | ≤ 0.25 |
| TKYM | 25.3 |
| FFYM | ≤ 0.25 |
| NGYM | ≤ 0.25 |
| MKYM | 6.46 |
| QGYM | 23.9 |
| LYSK | ≤ 0.25 |
| DGPS | ≤ 0.25 |
| NVIN | ≤ 0.25 |
| YLDS | ≤ 0.25 |
| TVAW | 2.61 |
| SNQY | 2.66 |

| Variant | enrichment ratio |
| --- | --- |
| VDNL | ≤ 0.25 |
| REKA | ≤ 0.25 |
| QEYM | 24.7 |
| QDYM | ≤ 0.25 |
| QEFM | 18.2 |
| QKFM | ≤ 0.25 |
| QRFM | ≤ 0.25 |
| STYM | 0.458 |
| GMSV | 6.09 |
| MLVP | ≤ 0.25 |
| NCCG | ≤ 0.25 |
| HRWH | ≤ 0.25 |
| NAWH | ≤ 0.25 |
| HPWH | ≤ 0.25 |
| KCWH | ≤ 0.25 |
| TEWH | 35.2 |
| QAWH | 31.4 |
| TQWH | 21.9 |
| NEWH | ≤ 0.25 |
| NVWH | ≤ 0.25 |
| TGWH | 19.8 |
| KSWH | ≤ 0.25 |
| KAWH | ≤ 0.25 |
| KQNP | ≤ 0.25 |
| RGWC | ≤ 0.25 |

| Variant | enrichment ratio |
| --- | --- |
| PCRT | ≤ 0.25 |
| DAYY | ≤ 0.25 |
| HSCT | ≤ 0.25 |
| VRFP | ≤ 0.25 |
| DLDP | ≤ 0.25 |
| DHCF | ≤ 0.25 |
| MCIR | ≤ 0.25 |
| TELA | 16.8 |
| TENT | 3.14 |
| NELD | ≤ 0.25 |
| MELD | ≤ 0.25 |
| TELT | 14.5 |
| TEFT | 5.71 |
| TEAT | 17 |
| TELD | 13.4 |
| TEYI | 8.43 |
| TEET | ≤ 0.25 |
| TEVT | 3.71 |
| TEWI | 4.93 |
| NHGP | ≤ 0.25 |
| KQPT | ≤ 0.25 |
| KTHI | ≤ 0.25 |
| QTDQ | ≤ 0.25 |
| GRFL | ≤ 0.25 |
| AWWN | ≤ 0.25 |

| Variant | enrichment ratio |
| --- | --- |
| HNIY | ≤ 0.25 |
| YESG | 0.306 |
| HPLH | ≤ 0.25 |
| NELY | ≤ 0.25 |
| HPLN | ≤ 0.25 |
| TELY | 15.5 |
| TELH | 11.2 |
| TEYN | 3.14 |
| TELC | 11.4 |
| TELN | 21.6 |
| NELC | 5.14 |
| QELC | ≤ 0.25 |
| DELY | ≤ 0.25 |
| NELH | 2.12 |
| KTRY | ≤ 0.25 |
| PMLD | ≤ 0.25 |
| APTN | ≤ 0.25 |
| QRGT | ≤ 0.25 |
| MEAS | 3.94 |
| TEAF | 13.8 |
| QEAS | 10.1 |
| TEAA | 2.61 |
| QEAD | ≤ 0.25 |
| MEAF | ≤ 0.25 |
| QGGT | 8.36 |

| Variant | enrichment ratio |
| --- | --- |
| QEAF | ≤ 0.25 |
| QEGT | 24.3 |
| TEAD | 16.8 |
| TEAS | 16.2 |
| EISC | ≤ 0.25 |
| KVKA | ≤ 0.25 |
| EFER | ≤ 0.25 |
| EFNA | ≤ 0.25 |
| IKFE | ≤ 0.25 |
| PTLL | ≤ 0.25 |
| SHIM | 2.2 |
| PILC | ≤ 0.25 |
| MELF | 0.528 |
| TELW | ≤ 0.25 |
| NELL | ≤ 0.25 |
| TELP | ≤ 0.25 |
| TELS | 12.5 |
| NELF | ≤ 0.25 |
| YTYS | ≤ 0.25 |
| TEYS | 11.9 |
| TELF | 12.2 |
| TELL | 16.9 |
| CDYS | ≤ 0.25 |
| MELL | 3.52 |
| PWMG | ≤ 0.25 |

| Variant | enrichment ratio |
| --- | --- |
| ETEG | ≤ 0.25 |
| ASGY | 3.18 |
| YDLK | ≤ 0.25 |
| MDNI | ≤ 0.25 |
| IQKP | ≤ 0.25 |
| VRDA | ≤ 0.25 |
| WIHY | ≤ 0.25 |
| FACS | ≤ 0.25 |
| ESAP | ≤ 0.25 |
| RPEH | ≤ 0.25 |
| MELI | 6.46 |
| TELI | 19.5 |
| NHGT | ≤ 0.25 |
| QELI | ≤ 0.25 |
| TEGT | 22.6 |
| THGT | ≤ 0.25 |
| ADTR | ≤ 0.25 |
| QRFP | ≤ 0.25 |
| VSPY | ≤ 0.25 |
| TGWC | 13.8 |
| KSWC | ≤ 0.25 |
| LCWC | ≤ 0.25 |
| YAWC | ≤ 0.25 |
| WIWC | ≤ 0.25 |
| MMWC | ≤ 0.25 |

| Variant | enrichment ratio |
| --- | --- |
| TSWC | 17.5 |
| KAWC | ≤ 0.25 |
| QRWC | ≤ 0.25 |
| QPWC | ≤ 0.25 |
| TAWC | 11.3 |
| QFWC | 17.1 |
| NPNK | ≤ 0.25 |
| MMHM | ≤ 0.25 |
| SCKK | ≤ 0.25 |
| TYID | ≤ 0.25 |
| LNTD | ≤ 0.25 |
| IKRA | ≤ 0.25 |
| QRQH | ≤ 0.25 |
| NYNA | ≤ 0.25 |
| MFGV | ≤ 0.25 |
| NQWC | ≤ 0.25 |
| NRWC | ≤ 0.25 |
| TQWC | 29.7 |
| LNWC | ≤ 0.25 |
| MNWC | 11.8 |
| TEWC | 33.2 |
| TNWC | ≤ 0.25 |
| HPWC | ≤ 0.25 |
| NEWC | ≤ 0.25 |
